# Results filed as inconclusive are left out. A call without a number means that no potency is given here. Unmarked numbers belong to inactive results. Active and inactive are the calls of the source. The call rests on the fitted dose curve; in most records, active means well fitted cell-killing curve with a large enough effect in the repeat runs; inconclusive means weak or mixed curves, or effect the other way; inactive means flat fitted curve, though single readings scatter.
# Assay: qHTS RealTime-Glo MT Cell Viability Assay in HEK293 cells - 8 hour (AID 1224887); further: nearly all actives have a fitted effect of over 50% in size; on activity change, negative = cytotoxicity: top concentration of the series differs between compounds
# Conditions: RealTime-Glo luminescence; series mostly up to 76.8 µM
# From the text: U.S. Tox21 Program National Center for Advancing Translational Sciences [NCATS] NIH Chemical Genomics Center [NCGC] U.S. Environmental Protection Agency [EPA] National Institutes of Environmental Health Sciences [NIEHS] National Toxicology Program [NTP] U.S. Food and Drug Administration [FDA] Tox21 Assay Overview: Measure of cell viability is critical in the cell-base assay. Analysis of cell viability is necessary for the characterization of cell responses to cytotoxic drugs and environmental stress. A RealTime-Glo MT Cell Viability Assay to monitor cell viability in real time of continues cell culture during 40 hours of compound treatment was used to screen Tox21 10K library compounds in Hek293 cells. The RealTime-Glo MT Cell Viability Assay is a nonlytic, homogeneous, bioluminescent method to measure cell viability in real time using a simple, plate-based method. The assay involves adding NanoLuc luciferase and a cell-permeant prosubstrate to cells in culture. Viable cells reduce the proprietary prosubstrate to generate a substrate for NanoLuc luciferase. This substrate diffuses from cells into the surrounding culture medium, where it is rapidly used by the NanoLuc Enzyme to produce a luminescent signal. The signal correlates with the number of viable cells, making the assay well suited for cytotoxicity studies.
# Tox21 Assay Protocol Summary: The mixture of Hek293 cell suspension and reagents were dispensed at 600cells/6 ul/well in 1536-well tissue culture treated black solid bottom plates using a Multidrop dispenser. After the assay plates were incubated at a 37 C/5% CO2 incubator for 5 hours, 23 nL of compounds dissolved in DMSO, positive and negative controls was transferred to the assay plate by a pintool work station. The plates were incubated at 37 C for 40 hours. The luminescence intensity were measured at 0h, 8h, 16h, 24h, 32h and 40h time points using ViewLux plate reader during compound treatment.
# Potency means the concentration at half of the fitted maximal effect.
SMILES,Potency,"activity change, negative = cytotoxicity"
Cc1ccccc1OCC(O)CO (stereo not given),inactive,
CC(=O)Nc1ccc(S(=O)(=O)Cl)cc1,inactive,
COC(=O)CCc1ccc(OCC(O)CNC(C)C)cc1 (stereo not given),inactive,
COCCc1ccc(OCC2CO2)cc1 (stereo not given),inactive,
CC1(CO)CN(c2ccccc2)NC1=O (stereo not given),inactive,
C[C@H](CCC(=O)O)[C@H]1CC[C@H]2[C@@H]3C(=O)C[C@@H]4CC(=O)CC[C@]4(C)[C@H]3CC(=O)[C@]12C,inactive,
COCCOCCOCCOCCO,inactive,
FC(F)(F)c1ccccc1-n1ccnc1,inactive,
OCCC(F)(F)C(F)(F)C(F)(F)C(F)(F)C(F)(F)C(F)(F)C(F)(F)C(F)(F)F,inactive,
CCCCNC1CC(C)(C)NC(C)(C)C1,inactive,
CCC(C)NC(N)=O (stereo not given),inactive,
CCCC/C=C\CCCCCCCCCC=O,inactive,
Nc1ccc([N+](=O)[O-])c(N)c1,inactive,
CC(C)=O,inactive,
COc1ccc2c(c1OC)C(=O)O[C@@H]2[C@H]1c2c(cc3c(c2OC)OCO3)CCN1C,inactive,
CCCCCCOC(=O)CC,inactive,
COP(=O)(OC)OC(c1ccc(Cl)cc1)P(=O)(OC)OC (stereo not given),inactive,
NS(=O)(=O)c1ccc(NC(=O)CCC(=O)O)cc1,inactive,
COc1ccc(-c2cc(=O)c3c(O)cc(O[C@@H]4O[C@H](CO[C@@H]5O[C@@H](C)[C@H](O)[C@@H](O)[C@H]5O)[C@@H](O)[C@H](O)[C@H]4O)cc3o2)cc1O,inactive,
CN(C)C(=O)CNC(=O)Cc1ccccc1,inactive,

SMILES,Potency,"activity change, negative = cytotoxicity"
ClCCCl,inactive,
Oc1cn2c(n1)Nc1ccc(Cl)c(Cl)c1C2,,1.19% [at 15.8 µM]
CN(CCOc1ccc(NS(C)(=O)=O)cc1)CCc1ccc(NS(C)(=O)=O)cc1,inactive,
CCOc1cc([N+](=O)[O-])c(OCC)cc1N1CCOCC1,15.5 µM (active),
CC(C)(C)NC(N)=O,inactive,
CCCCCCCCSCC,inactive,
CCOCCOC(=O)/C=C/c1ccc(OC)cc1,inactive,
CC(CO)c1ccccc1 (stereo not given),inactive,
Cc1ccccc1N=O,inactive,
COc1ccc(Br)c(C)c1,inactive,
CC(N)C(=O)OC(C)(C)Cc1ccc(Cl)cc1 (stereo not given),inactive,
CC(C)(C)c1n[nH]c(=S)n(N)c1=O,inactive,
O=C1CC(c2ccc(Cl)cc2)CC(=O)N1,inactive,
CCN1CCc2nc(N)oc2CC1,inactive,
O=C(Nc1ccc(Cl)c(Cl)c1)C1CC1,19 µM (active),
c1ccc2nccnc2c1,inactive,
CC(C)CC(C)CC(C)CC(C)COC(=O)c1ccccc1C(=O)OCC(C)CC(C)CC(C)CC(C)C (stereo not given),inactive,
CCOC(=O)/C=C/c1ccccc1,inactive,
C[C@@H](O)[C@H]1C(=O)N2C(C(=O)O)=C(SCCN=CN)C[C@H]12,inactive,
CCCCCCCCCC(C)=O,inactive,
